The whole screen tested about 39,000 compounds, of which about 3,300 (8.5%) were called active. The full list was thinned out, with actives kept by preference.
tested on: HepG2; assay: cytotoxicity call (relative viability < 0.9); settings: 10 µM

SMILES | cytotoxicity call
C[C@@H]1CN([C@@H](C)CO)C(=O)c2cc(NC(=O)Nc3ccc(C(F)(F)F)cc3)ccc2O[C@@H]1CN(C)Cc1ccc(Cl)c(Cl)c1 | active
CC(C)NC(=O)Nc1cccc2c1O[C@H](CN(C)Cc1ccc(-c3ccccc3)cc1)[C@H](C)CN([C@H](C)CO)C2=O | inactive
C[C@@H]1CN([C@@H](C)CO)C(=O)Cc2cc(NC(=O)Nc3ccc(C(F)(F)F)cc3)ccc2O[C@@H]1CN(C)Cc1ccc2c(c1)OCO2 | active
C[C@@H]1CN([C@H](C)CO)C(=O)c2cccc(NC(=O)Nc3ccc4c(c3)OCO4)c2O[C@@H]1CN(C)Cc1ccc(-c2ccccc2)cc1 | inactive
O=C([O-])C=CC(=O)[O-].[Fe+2] | inactive
C[C@@H]1CCCCO[C@@H](CN(C)C(=O)Nc2ccc(C(F)(F)F)cc2)[C@H](C)CN([C@@H](C)CO)C(=O)c2cc(NC(=O)NC3CCCCC3)ccc2O1 | inactive
C[C@@H]1CCCCO[C@@H](CN(C)S(=O)(=O)c2cccs2)[C@@H](C)CN([C@H](C)CO)C(=O)c2cc(NC(=O)Nc3ccc(F)cc3)ccc2O1 | inactive
C[C@@H]1CCCCO[C@H](CN(C)CC2CCCCC2)[C@@H](C)CN([C@H](C)CO)C(=O)c2cc(NC(=O)Nc3ccc(C(F)(F)F)cc3)ccc2O1 | active
Cc1ccc(S(=O)(=O)N(C)C[C@@H]2Oc3ccc(NS(=O)(=O)c4ccccc4)cc3CC(=O)N([C@H](C)CO)C[C@H]2C)cc1 | inactive
COCCN1C(=O)C2=C(C1=O)[C@H]1N(C)c3ccccc3[C@@]13C[C@@H](CO)N(C(C)=O)C3=N2 | inactive
C[C@H](O)C#Cc1cnc2c(c1)C(=O)N([C@@H](C)CO)C[C@@H](C)[C@H](CN(C)C(=O)Nc1ccc(C(F)(F)F)cc1)O2 | inactive
O=c1c(O)c(-c2ccccc2)oc2ccccc12 | inactive
COc1cccc(NC(=O)C[C@@H]2CC[C@H]3[C@@H](COc4ccc(NC(=O)C5CCOCC5)cc4C(=O)N3C)O2)c1 | inactive
C[C@@H]1CN([C@@H](C)CO)C(=O)c2cc(NC(=O)Nc3ccccc3)ccc2O[C@@H]1CN(C)Cc1ccc(Cl)c(Cl)c1 | active
C[C@H]1CN([C@@H](C)CO)C(=O)c2cc(NC(=O)CCCN(C)C)ccc2O[C@H]1CN(C)Cc1ccccc1 | inactive
C[C@@H]1CN([C@H](C)CO)C(=O)c2cc(NC(=O)Nc3ccccc3)ccc2O[C@@H]1CN(C)S(=O)(=O)c1cn(C)cn1 | inactive
COc1ccc(C#Cc2cnc3c(c2)C(=O)N([C@H](C)CO)C[C@@H](C)[C@@H](CN(C)C(=O)CN(C)C)O3)cc1 | inactive
C[C@@H]1CCCCO[C@@H](CN(C)S(=O)(=O)c2ccc(Cl)cc2)[C@H](C)CN([C@H](C)CO)C(=O)c2cc(NS(=O)(=O)c3ccc(F)cc3)ccc2O1 | inactive
C[C@H](CO)N1C[C@H](C)[C@@H](CN(C)C(=O)Nc2ccnc(N3CCOCC3)c2)OCc2cnnn2CCCC1=O | inactive

SMILES | cytotoxicity call
Cc1cccn2c(=O)c(-c3nn[nH]n3)cnc12 | inactive
C[C@@H]1CN([C@@H](C)CO)C(=O)Cc2cc(NS(=O)(=O)c3ccc(Cl)cc3)ccc2O[C@@H]1CN(C)Cc1ccc(C(F)(F)F)cc1 | active
C[C@@H]1CN([C@@H](C)CO)C(=O)c2cccc(NS(=O)(=O)c3ccccc3)c2O[C@@H]1CN(C)Cc1ccc(-c2ccccc2)cc1 | inactive
COc1ccc(C(=O)C=Cc2ccccc2)cc1 | active
c1csc(Cn2cccc2)c1 | inactive
Cc1noc(C)c1NC(=O)Nc1ccc2c(c1)C(=O)N([C@@H](C)CO)C[C@@H](C)[C@H](CN(C)C(=O)c1ccccc1)OCCCC[C@@H](C)O2 | inactive
O=S1(=O)CC[C@H](N[C@H]2CCS(=O)(=O)C2)C1 | inactive
C[C@@H]1CN([C@@H](C)CO)C(=O)c2cc(NC(=O)CCC(F)(F)F)ccc2O[C@H]1CN(C)C(=O)Nc1ccc(C(F)(F)F)cc1 | inactive
NCCCCCCNC(=O)[C@H]1C[C@H]2C(=O)N[C@@H](CCCCN)C(=O)N2[C@H]1c1ccc(O)cc1 | inactive
C[C@H]1CN([C@@H](C)CO)C(=O)c2cc(C#Cc3ccc(F)cc3)cnc2O[C@@H]1CN(C)Cc1ccccn1 | inactive
COc1c(C)c2c(c(O)c1CC=C(C)CCC(=O)OCCN1CCOCC1)C(=O)OC2 | inactive
C[C@@H]1CCCCO[C@H](CN(C)C(=O)CCCN(C)C)[C@@H](C)CN([C@H](C)CO)C(=O)c2cc(NC(=O)Nc3ccc(F)cc3)ccc2O1 | inactive
CCCC[C@@H](C#N)c1ccccn1 | inactive
NNC(=O)Cc1nc2ccccc2[nH]1 | inactive
C[C@H](CO)N1C[C@H](C)[C@H](CN(C)Cc2ccc(Oc3ccccc3)cc2)Oc2ccc(NC(=O)Nc3ccc4c(c3)OCO4)cc2CC1=O | active
C[C@H]1CCCCO[C@H](CN(C)Cc2ccc(C(F)(F)F)cc2)[C@@H](C)CN([C@@H](C)CO)C(=O)c2cc(NS(=O)(=O)c3ccc(F)cc3)ccc2O1 | inactive
C[C@H]1CN([C@@H](C)CO)C(=O)c2cc(NC(=O)C3CCCCC3)ccc2O[C@H]1CN(C)Cc1ccc(-c2ccccc2)cc1 | active
CO[C@@H]1CN(C)C(=O)c2ccc(NC(=O)CC(F)(F)F)cc2OC[C@@H](C)N(C(=O)C2CCOCC2)C[C@@H]1C | inactive
COc1cccc(NC(=O)N(C)C[C@H]2Oc3cc(C#Cc4ccncc4)ccc3S(=O)(=O)N([C@H](C)CO)C[C@H]2C)c1 | active

Source: the antibiotic and cytotoxicity screens of Wong et al. (2023)
